The results in this text go back to PubChem BioAssay AID1478 (National Center for Advancing Translational Sciences (NCATS), 2009).

Several values for one entry are separate records, joined by “and”; a condition that tells them apart may be missing. Equal values may be shown once. Screen size: about 200,000 compounds; about 860 (0.43%) were called active. Calls follow the shape of the dose curve; as a rule, active = well fitted inhibition curve with a large enough effect; inconclusive = small, poorly fitted or top-dose-only effect; inactive = flat fitted curve, though single readings scatter. For the sample, actives were picked, then their nearest neighbours and some compounds at random.
Potency is read from the fitted curve at half-maximal effect.

Cruzipain (Trypanosoma cruzi), sequence (P25779 123-467 limits assumed): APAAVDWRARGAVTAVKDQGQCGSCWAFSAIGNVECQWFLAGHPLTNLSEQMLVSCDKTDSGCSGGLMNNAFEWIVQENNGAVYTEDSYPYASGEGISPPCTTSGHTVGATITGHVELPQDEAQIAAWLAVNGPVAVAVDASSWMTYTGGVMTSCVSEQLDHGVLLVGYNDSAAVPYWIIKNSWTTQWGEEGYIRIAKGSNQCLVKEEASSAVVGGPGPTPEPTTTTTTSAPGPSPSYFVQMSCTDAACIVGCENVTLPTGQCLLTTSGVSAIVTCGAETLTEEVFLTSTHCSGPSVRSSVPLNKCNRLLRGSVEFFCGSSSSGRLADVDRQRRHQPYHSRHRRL

This experiment concerns the target Cruzipain (Trypanosoma cruzi) (UniProt P25779). Put plainly: qHTS Assay for Promiscuous and Specific Inhibitors of Cruzain (with detergent). Also: nearly all actives have a fitted effect of over 40% in size.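 As to max response, negative = inhibition: plate controls were neutral wells for no effect and buffer without enzyme for full effect.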 The following applies: purified cruzain, Z-FR-AMC fluorescence, 0.01% Triton. In short, it runs like this: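 15 min RT preincubation of 1.5 nM cruzain with compound, then 2 uM Z-FR-AMC added; kinetic AMC fluorescence, 60 s delta. Triton X-100 0.01%, pH 5.5.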
Regarding `Clc1ccccc1CSc1nncn2c1cc1occc12`, the max response, negative = inhibition is -2.67% (inactive).

On to `Cc1cccc(C(=O)NCCc2nc3ccccc3n2Cc2ccccc2Cl)c1`, for which the Potency was 8.91 µM (active).

On to `CC(C)c1ccc(NC(=O)Cn2nnc(C(=O)NCCc3ccccc3)c2N)cc1`, for which the max response, negative = inhibition is 0.0037% (inactive).

Take `CCCn1c(=N)c(C(=O)NCc2ccccc2)cc2c(=O)n3cccc(C)c3nc21`: the max response, negative = inhibition was -0.842% (inactive).

Consider `CCOc1ccc(NC(=O)c2cc3c(=O)n(Cc4cccs4)ccc3nc2C)cc1`, for which the max response, negative = inhibition was -4.36% (inactive).

As for `Cc1ccc2nc(/C(C#N)=C/c3ccc(-c4ccc(C(=O)OC(C)C)cc4)o3)[nH]c2c1`, the max response, negative = inhibition is -3.11% (inactive).

Take `COc1cc(OC)c(NC(=O)c2cc(S(=O)(=O)N3CCCC3)cn2C)cc1Cl`: the max response, negative = inhibition was -0.944% (inactive).

Turning to `O=C(NCCN1CCN(Cc2ccccc2)CC1)c1cc2c(=O)[nH]c3ccccc3c2s1`, the max response, negative = inhibition was -12.6% (inactive).

`COc1cc(NC(=O)c2cc(C3CC3)nc3c2c(C)nn3-c2ccccc2)cc(OC)c1`: the max response, negative = inhibition is -4.38% (inactive).

For `O=C(/C=C/c1ccccc1)c1ccccc1O`, the max response, negative = inhibition was -1.13% (inactive) and 3.47% (inactive).

On to `CCOC(=O)C1CCN(C(c2ccc(F)cc2)c2sc3nc(-c4ccco4)nn3c2O)CC1` (stereo not given), for which the max response, negative = inhibition is -3.73% (inactive).

As to `CCc1ccc(NC(=O)c2cnc3c(-c4ccccc4)c(C)nn3c2C)cc1`, the max response, negative = inhibition is -6.46% (inactive).

With `COc1ccc(CNC(=O)c2cc3cccc(OC)c3oc2=O)cc1`, the max response, negative = inhibition is -0.986% (inactive).

For the molecule `O=C(NCc1ccccn1)c1ccc2nc(-c3ccco3)c(-c3ccco3)nc2c1`, the Potency was 22.4 µM (active).

On to `Cc1ccccc1CNC(=O)C(=O)NCC(c1cccs1)S(=O)(=O)c1cccs1` (stereo not given), for which the max response, negative = inhibition is -2.25% (inactive).

For the molecule `O=C(NCc1ccccc1Cl)C1=Cc2cc(Br)ccc2OC1`, the max response, negative = inhibition is -4.23% (inactive).

In the case of `COc1ccc(OC)c(-n2nnc3c(sc4nc(C)c(Br)c(C)c43)c2=O)c1`, the max response, negative = inhibition was -8.66% (inactive).

Consider `C=CC(=O)c1ccc2ccccc2c1`, for which the Potency is 3.98 µM (active).

As to `c1ccc(Nc2nc(N3CCOCC3)c3ccccc3n2)cc1`, the Potency was 14.1 µM (active).

Turning to `COc1cccc(NC(=S)NCCCN2CCOCC2)c1`, the max response, negative = inhibition was -2.47% (inactive).

Take `Cc1nn(C(=O)c2c(F)cccc2F)c(C)c1S(=O)(=O)N1CCOCC1`: the max response, negative = inhibition was 0.43% (inactive).

As for `COc1ccc(Cl)cc1NC(=O)CNc1ccccc1F`, the max response, negative = inhibition was -7.98% (inactive).

Regarding `CCOc1ccccc1NC(=O)CCn1cnnn1`, the max response, negative = inhibition is 2.1% (inactive).

With `CCn1c(=N)c(C(=O)NCCCOC)cc2c(=O)n3cccc(C)c3nc21`, the Potency was 31.6 µM (active).

Take `COc1ccc(N2C(=O)CSC23C(=O)N(Cc2cccc(F)c2)c2ccccc23)cc1Cl` (stereo not given): the max response, negative = inhibition was -6.49% (inactive).

For the molecule `Cc1ccc(C)c(NC(CC(=O)c2ccccc2)C(=O)OCC(=O)c2cccs2)c1` (stereo not given), the max response, negative = inhibition is -3.94% (inactive).

As for `OCc1cnc(SCc2ccc(F)cc2)n1Cc1ccc(F)cc1`, the max response, negative = inhibition is -1.84% (inactive).

`Cc1nn(C(C)C(=O)NCCc2ccccc2)c(=O)c2c1sc1ccccc12` (stereo not given): the max response, negative = inhibition was -6.56% (inactive).

With `CCCCn1c(=N)c(S(=O)(=O)c2ccccc2)cc2c(=O)n3cccc(C)c3nc21`, the max response, negative = inhibition is 0.669% (inactive).

For `CCCCCn1c(CCCNC(=O)c2ccccc2OC)nc2ccccc21`, the max response, negative = inhibition is -1.13% (inactive).

Take `O=C(CC1N=C2c3ccccc3N=C(SCc3ccc(F)cc3)N2C1=O)NCc1cccs1` (stereo not given): the max response, negative = inhibition was -4.42% (inactive).

`CC(C)(C)c1ccc(C(=O)Nc2ccc3c(c2)CCCN3C(=O)c2cccs2)cc1`: the max response, negative = inhibition was -4.1% (inactive).

As for `COc1ccc(NC(=O)CSc2nnc(-c3nnn(-c4ccc(F)cc4)c3C)o2)cc1`, the max response, negative = inhibition was -0.381% (inactive).

For `Clc1ccccc1-c1cc(NCCN2CCOCC2)ncn1`, the max response, negative = inhibition is 0.682% (inactive).

For the molecule `CC(C)c1ccc(NC(=O)C2CCN(c3nc(-c4ccc(C(C)C)cc4)no3)CC2)cc1`, the max response, negative = inhibition is 0.837% (inactive).

Regarding `COc1cc(OC)c(N(C)C(=O)c2cc3c(=O)oc4ccccc4c3s2)cc1Cl`, the max response, negative = inhibition was -0.489% (inactive).

Regarding `COc1ccc(Cn2c(C(=O)O)c(CNCc3cccc(OC)c3)c3ccc(C)cc32)cc1`, the max response, negative = inhibition is -10.4% (inactive).

With `Cc1cc2c(cc3c(SCc4cccc(Cl)c4)nnc(C)n32)o1`, the max response, negative = inhibition was -4.57% (inactive).

In the case of `Cc1cccc(C(=O)NCC(=O)OCC(=O)N2CC3(C)CC2CC(C)(C)C3)c1` (stereo not given), the Potency was 14.1 µM (active).

As to `O=C(Nc1ccc(Br)cc1)c1ccc(Br)c(S(=O)(=O)NCc2ccccc2)c1`, the max response, negative = inhibition was -3.54% (inactive).

Consider `Cc1cccc(CNC(=O)c2cnc3sc(N4CCCCC4)nn3c2=O)c1`, for which the max response, negative = inhibition is 3.23% (inactive).

As for `Cc1ccc(F)c(NC(=O)CCc2ccccc2)c1`, the max response, negative = inhibition was 2.16% (inactive).

For `O=C(NCC1CCCO1)/C(=C\c1ccco1)NC(=O)c1ccccc1` (stereo not given), the max response, negative = inhibition is -1.92% (inactive).

On to `CC(=O)c1ccc(NC(c2ccc(F)cc2)c2nnc(-c3ccccc3)o2)cc1` (stereo not given), for which the max response, negative = inhibition is -5.26% (inactive).

Turning to `COc1cccc(C(=O)NCC(=O)OCc2cc(=O)n3ccsc3n2)c1`, the max response, negative = inhibition is -1.65% (inactive).

Consider `COc1ccc(OC(C)C(=O)NCCc2nc3ccccc3[nH]2)cc1` (stereo not given), for which the max response, negative = inhibition was -6.04% (inactive).

Turning to `COc1cccc(-c2nnc3n(CCc4ccccc4)c(=O)c4ccccc4n23)c1O`, the max response, negative = inhibition is -2.72% (inactive).

In the case of `Cc1ccc(S(=O)(=O)c2c(Nc3cccc(Cl)c3)sc(C(=O)c3ccc4c(c3)OCO4)c2N)cc1`, the max response, negative = inhibition was -3.98% (inactive).

For the molecule `O=C(NCCCO)C(=O)Nc1c2c(nn1-c1ccc(F)cc1)CSC2`, the max response, negative = inhibition is -6.19% (inactive).

Turning to `COC(=O)Cc1nc2ccccc2[nH]1`, the max response, negative = inhibition is 8.1% (inactive).

Consider `O=C(NCc1ccco1)c1cc(-c2cccnc2)nc2ccc(Cl)cc12`, for which the max response, negative = inhibition is -13.8% (inactive).

On to `Cc1cccc(NC(=O)/C(=C\c2ccco2)NC(=O)c2ccccc2)c1`, for which the max response, negative = inhibition was -5.18% (inactive).

As to `O=S(=O)(c1ccccc1)c1nc(-c2ccc(Cl)cc2Cl)oc1N1CCCCC1`, the max response, negative = inhibition was -15.9% (inactive).

Take `COc1ccc(C(=O)N2CC3(C)CC2CC(C)(C)C3)cc1OC` (stereo not given): the max response, negative = inhibition is -2.5% (inactive).

As for `COC(=O)c1ccc(Cn2c(SCC(=O)N(C)c3ccccc3)nc3ccccc32)cc1`, the max response, negative = inhibition was -5.82% (inactive).

`Fc1ccc(-c2nc(Nc3cccc(Cl)c3)nc3c2COc2ccccc2-3)cc1`: the max response, negative = inhibition is -3.92% (inactive).

For the molecule `COc1ccccc1/C=C/C1=NC(=C\N(C)C)/C(=O)O1`, the max response, negative = inhibition is -17.3% (inactive).

As to `N#Cc1nc(N)nc(N(c2ccccc2)c2ccccc2)n1`, the Potency is 2.24 µM (active).

Consider `CCN(c1ncnc2c1cnn2-c1ccc(C)cc1)C1CCCCC1`, for which the max response, negative = inhibition was 1.62% (inactive).

As to `CCN1CCN(C(c2ccc(C)cc2)c2c(O)cc(C)n(Cc3ccco3)c2=O)CC1` (stereo not given), the max response, negative = inhibition is 0.51% (inactive).

In the case of `c1ccc(-c2nnc(SCc3nc4ccccc4[nH]3)o2)cc1`, the Potency was 25.1 µM (active).

For `CC(Oc1ccc(Cl)cc1)C(=O)OCC(=O)Nc1ncc(Cl)cc1Cl` (stereo not given), the max response, negative = inhibition was -4.76% (inactive).

As for `N=c1oc2ccccc2cc1C(=O)N/N=C/c1ccccc1`, the max response, negative = inhibition was -4.25% (inactive).

As for `O=C1OC(/C=C/c2ccccc2)=NC/1=C/c1ccco1`, the Potency is 3.98 µM (active).

Turning to `COc1cc(NC(=O)Nc2ccc(C)cc2)cc([N+](=O)[O-])c1`, the max response, negative = inhibition is -3.61% (inactive).
